Reference: PubChem BioAssay (NCI)
This is part of a sample that, as a whole, favours compounds with a hit. Of some 79,000 tested, about 15% had one in any assay. Activity calls are given as the source filed them. Cut-off read from the data, not from the text of the source: active = growth inhibition above about 70%; inactive = the rest.

test: NCI Yeast Anticancer Drug Screen. Data for the bub3 strain (AID 167); settings: S. cerevisiae bub3 mutant strain, at 50.0 µM (retest, dose inferred, filed as 5.0), active compounds read high
Summary of the method: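 Inhibition values come from growth of compound-treated mutant yeast normalised to vehicle-treated controls.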

Compound | growth inhibition
Cc1ccccc1Sc1ccccc1[N+](=O)[O-] | 8% (inactive)
Nc1nc(-c2ccc3c(c2)Sc2ccccc2O3)cs1 | 99% (active)
CC(C)(C)C1CCC2c3c([nH]c4ccccc34)C3C(=O)N(c4ccc(C(=O)O)cc4)C(=O)C3C2C1 (stereo not given) | 99% (active)
CCC[CH2][Sn]([CH2]CCC)([O]N(C)C(=O)c1ccc(Br)cc1)[O]N(C)C(=O)c1ccc(Br)cc1 | 97% (active)
COC(=O)c1ccc([N+](=O)[O-])o1 | 71% (active)
O=C(OC1=C(Br)C(=O)c2ccccc2C1=O)c1ccccc1 | 89% (active)
O=C(O)C/C(=C\c1ccco1)C(=O)O | -13% (inactive)
N#C/C(=C/c1ccc([N+](=O)[O-])o1)c1ccccc1 | -2% (inactive)
CCN(CC)CCOc1ccc(C=C2c3ccccc3-c3ccccc32)cc1 | 99% (active)
Nc1ncnc(N2CCOCC2)c1N | -2% (inactive)
Cc1cc(Cl)ccc1N1C(=O)C(=O)C(c2nc3ccccc3o2)C(=O)C1=O | 96% (active)
Cc1nc2c(Cl)nc(Cl)nc2s1 | 98% (active)
CC1=NOC(=O)/C1=C/c1ccc(Cl)c(Cl)c1 | 71% (active)
CN(CCC(=O)/C(=C\c1ccc(Cl)cc1)c1ccccc1)Cc1ccccc1 | 99% (active)
C(=N\N=C\c1ccc2c(c1)OCO2)/c1ccc2c(c1)OCO2 | 1% (inactive)
Clc1ccc(CSc2ncnc3c2ncn3C2CCCCO2)cc1 (stereo not given) | 78% (active)
CC(=O)OC/C=C/CCCOC(C)=O | 19% (inactive)
CCCCCCCCCCOC(=O)c1cccnc1 | 91% (active)
Cc1ccc2c(c1)C1(SCC(=O)N1c1ccc(Cl)cc1)C(=O)N2 (stereo not given) | 74% (active)
Oc1ccc(C2CCc3ccccc32)cc1 (stereo not given) | 94% (active)

Compound | growth inhibition
[O-][N+]1=C2CCC/C(=N/O)C2(O)C2CCCCC21N1CCOCC1 (stereo not given) | 14% (inactive)
CCCCN(c1ccccc1)c1ncnc2c1ncn2C | 88% (active)
Cc1cc(C)nc(/C=C/c2ccccc2)c1 | 29% (inactive)
CCCCN(C)N=Nc1c(C(N)=O)n[nH]c1C(C)C | -10% (inactive)
O=C1C(Cl)=C(Cl)C(=O)C2=C1CC(Cl)C(Cl)C2 (stereo not given) | 98% (active)
O=C1Oc2ccccc2C(=O)/C1=C/N1C(=O)/C(=C/c2ccc3c(c2)OCO3)SC1=S | 30% (inactive)
O=C(/C=C/c1ccc(O)cc1)c1cc(Cl)ccc1O | 97% (active)
CCCC(C(=O)OCCNC1CCCCC1)c1ccccc1 (stereo not given) | 69% (inactive)
c1ccc2cc3c(cc2c1)Nc1c2ccccc2nc2cccc-3c12 | 78% (active)
CCCC1CCCC1(CC(=O)c1ccccc1)C(=O)O (stereo not given) | 76% (active)
COc1ccc(CCN2C(=O)C(=O)N(C3CCCCC3)C2=O)cc1OC | -5% (inactive)
COC(C(=O)O)c1ccccc1 (stereo not given) | 1% (inactive)
CCCCCCCCC(=O)NCCCNCCCNC(=O)CCCCCCCC | -28% (inactive)
C[Si](C)(CCC(=O)O)O[Si](C)(C)CCC(=O)O | 99% (active)
Cc1c2cc[n+](C)cc2c(C)c2c1[nH]c1ccc(Cl)cc12 | 99% (active)
O=[N+]([O-])c1ccc(C2=Nn3c(nnc3-c3ccc(Cl)cc3)SC2)o1 | 93% (active)
CCCCCCCCCCN(CCCCCCCCCC)CC(O)c1cc(-c2ccccc2)nc2ccccc12 (stereo not given) | 58% (inactive)
O=C(c1ccccc1)C(c1ccccc1)C1(O)C(=O)Nc2c(Cl)cc(Cl)cc21 (stereo not given) | -5% (inactive)
COC(=S)S | -5% (inactive)
CC/C(=C(\CC)c1ccc(O)c(CN(CC)CC)c1)c1ccc(OC)cc1 | 65% (inactive)

same assay, conditions: S. cerevisiae bub3 mutant strain, at 50.0 µM, active compounds read high

Compound | growth inhibition
Cc1ccccc1Sc1ccccc1[N+](=O)[O-] | 20.6% (inactive)
Nc1nc(-c2ccc3c(c2)Sc2ccccc2O3)cs1 | 86.7% (active)
CC(C)(C)C1CCC2c3c([nH]c4ccccc34)C3C(=O)N(c4ccc(C(=O)O)cc4)C(=O)C3C2C1 (stereo not given) | 99.3% (active)
CCC[CH2][Sn]([CH2]CCC)([O]N(C)C(=O)c1ccc(Br)cc1)[O]N(C)C(=O)c1ccc(Br)cc1 | 90.7% (active)
COC(=O)c1ccc([N+](=O)[O-])o1 | 62.1% (inactive)
O=C(OC1=C(Br)C(=O)c2ccccc2C1=O)c1ccccc1 | 12.1% (inactive)
O=C(O)C/C(=C\c1ccco1)C(=O)O | -27.9% (inactive)
N#C/C(=C/c1ccc([N+](=O)[O-])o1)c1ccccc1 | -13.7% (inactive)
CCN(CC)CCOc1ccc(C=C2c3ccccc3-c3ccccc32)cc1 | 99.2% (active)
Nc1ncnc(N2CCOCC2)c1N | -10.7% (inactive)
Cc1cc(Cl)ccc1N1C(=O)C(=O)C(c2nc3ccccc3o2)C(=O)C1=O | 49.1% (inactive)
Cc1nc2c(Cl)nc(Cl)nc2s1 | 98.3% (active)
CC1=NOC(=O)/C1=C/c1ccc(Cl)c(Cl)c1 | 33.9% (inactive)
CN(CCC(=O)/C(=C\c1ccc(Cl)cc1)c1ccccc1)Cc1ccccc1 | 97.6% (active)
C(=N\N=C\c1ccc2c(c1)OCO2)/c1ccc2c(c1)OCO2 | 3.9% (inactive)
Clc1ccc(CSc2ncnc3c2ncn3C2CCCCO2)cc1 (stereo not given) | 95.8% (active)
CC(=O)OC/C=C/CCCOC(C)=O | 80.3% (active)
CCCCCCCCCCOC(=O)c1cccnc1 | 78.2% (active)
Cc1ccc2c(c1)C1(SCC(=O)N1c1ccc(Cl)cc1)C(=O)N2 (stereo not given) | 64.9% (inactive)
Oc1ccc(C2CCc3ccccc32)cc1 (stereo not given) | 99.5% (active)

Compound | growth inhibition
[O-][N+]1=C2CCC/C(=N/O)C2(O)C2CCCCC21N1CCOCC1 (stereo not given) | -7.1% (inactive)
CCCCN(c1ccccc1)c1ncnc2c1ncn2C | 79.2% (active)
Cc1cc(C)nc(/C=C/c2ccccc2)c1 | 97.1% (active)
CCCCN(C)N=Nc1c(C(N)=O)n[nH]c1C(C)C | -24.2% (inactive)
O=C1C(Cl)=C(Cl)C(=O)C2=C1CC(Cl)C(Cl)C2 (stereo not given) | 99.3% (active)
O=C1Oc2ccccc2C(=O)/C1=C/N1C(=O)/C(=C/c2ccc3c(c2)OCO3)SC1=S | 66.3% (inactive)
O=C(/C=C/c1ccc(O)cc1)c1cc(Cl)ccc1O | 96.5% (active)
CCCC(C(=O)OCCNC1CCCCC1)c1ccccc1 (stereo not given) | 28.5% (inactive)
c1ccc2cc3c(cc2c1)Nc1c2ccccc2nc2cccc-3c12 | 81.3% (active)
CCCC1CCCC1(CC(=O)c1ccccc1)C(=O)O (stereo not given) | 90.2% (active)
COc1ccc(CCN2C(=O)C(=O)N(C3CCCCC3)C2=O)cc1OC | 34.1% (inactive)
COC(C(=O)O)c1ccccc1 (stereo not given) | 47.1% (inactive)
CCCCCCCCC(=O)NCCCNCCCNC(=O)CCCCCCCC | 90.8% (active)
C[Si](C)(CCC(=O)O)O[Si](C)(C)CCC(=O)O | 99.5% (active)
Cc1c2cc[n+](C)cc2c(C)c2c1[nH]c1ccc(Cl)cc12 | 91.6% (active)
O=[N+]([O-])c1ccc(C2=Nn3c(nnc3-c3ccc(Cl)cc3)SC2)o1 | 55.9% (inactive)
CCCCCCCCCCN(CCCCCCCCCC)CC(O)c1cc(-c2ccccc2)nc2ccccc12 (stereo not given) | 26.9% (inactive)
O=C(c1ccccc1)C(c1ccccc1)C1(O)C(=O)Nc2c(Cl)cc(Cl)cc21 (stereo not given) | 93.2% (active)
COC(=S)S | 15.6% (inactive)
CC/C(=C(\CC)c1ccc(O)c(CN(CC)CC)c1)c1ccc(OC)cc1 | 99.4% (active)
